Screening data from PubChem.
Rab9 promoter act – activates the Rab9 promoter; Potency, µM (titrated, usually from 9.22 µM), for the others: top-dose activation, negative = inhibition, most hits filed as activators; Huh7 Rab9 promoter-luciferase reporter, luminescence, 24 h; AID 485297; actives 2.8% (n = 320,000); further: % of control where 0% means no effect; nearly all actives have a fitted effect of over 60% in size
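Measured in stably transfected Huh7 cells bearing a Rab9 promoter–luciferase construct: 24 h compound treatment at 37 °C, followed by luminescence detection.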
FLuc counter – firefly luciferase modulation, counter-screen for miR-21 project; purified FLuc, Km substrates, luminescence inhibition; Potency, µM (doses to about 57.5 µM), for inactives: at the top dose activity change, negative = inhibition, hits mostly inhibitors; actives 6.9% (n = 360,000);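 further: plate controls were vehicle for no effect and reference inhibitor for full effect; nearly all actives have a fitted effect of over 55% in size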
Target sequence (P08659 whole entry, looked up): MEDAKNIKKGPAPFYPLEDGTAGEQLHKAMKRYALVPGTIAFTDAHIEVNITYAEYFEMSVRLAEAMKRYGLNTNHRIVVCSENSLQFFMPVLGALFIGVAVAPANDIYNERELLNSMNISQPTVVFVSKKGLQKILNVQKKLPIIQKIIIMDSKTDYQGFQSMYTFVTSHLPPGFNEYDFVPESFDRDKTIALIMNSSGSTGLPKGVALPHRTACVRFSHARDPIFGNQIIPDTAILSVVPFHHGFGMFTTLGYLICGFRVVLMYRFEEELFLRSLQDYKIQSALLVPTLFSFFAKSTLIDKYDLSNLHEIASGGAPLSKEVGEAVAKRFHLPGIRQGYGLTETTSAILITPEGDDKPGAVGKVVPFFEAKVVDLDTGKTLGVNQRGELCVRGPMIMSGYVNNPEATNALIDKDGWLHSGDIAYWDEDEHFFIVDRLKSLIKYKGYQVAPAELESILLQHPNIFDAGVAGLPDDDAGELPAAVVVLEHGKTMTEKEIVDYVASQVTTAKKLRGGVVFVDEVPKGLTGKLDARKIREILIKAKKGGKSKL
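Purified P. pyralis luciferase, 10 nM final, with Km-level 10 uM D-luciferin and 10 uM ATP in 50 mM Tris acetate pH 7.5, 10 mM Mg acetate, 0.01% Tween-20, 0.05% BSA; 6-point qHTS titration about 60 µM downward; luminescence read.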
ELG1 genotoxic – genotoxicity induction in ELG1-luciferase HEK293T cells; HEK293T ELG1-luciferase reporter, luminescence, 16 h; Potency, µM (series often up to 46 µM), inactives show at the highest dose activity change, positive = activation, usual class: activators; actives 1.3% (n = 330,000); AID 504466; further: % of control where 0% means no effect; nearly all actives have a fitted effect of over 60% in size
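Step 1: seed 2,000 HEK293T ELG1-luciferase cells per well. Step 2: add compound or DMSO, incubate 16 hr at 37 °C. Step 3: ONE-Glo, 30 min at room temperature, read luminescence.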
NPC1 prom act – activates the NPC1 promoter; Potency, µM (titrated, usually from 9.22 µM), inactives show at the highest dose activation, usual class: activators; actives 2.4% (n = 320,000); Huh7 NPC1 promoter luciferase reporter, 24 h; AID 485313; further: % of control where 0% means no effect; nearly all actives have a fitted effect of over 60% in size
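Readout is luciferase luminescence, reflecting NPC1 promoter activation in stably transfected Huh7 cells after 24 h compound exposure at 37 °C in reduced-serum medium with 10% FBS.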
p53 reactivator – restores transcriptional activity of mutant p53; H1299 p53-A138V BP100-luciferase reporter, luminescence, 24 h; Potency, µM (titrated, usually from 92.2 µM), for the others: at the top dose activity change, positive = activation, hits mostly activators; actives 0.063% (n = 320,000); further: % of control where 0% means no effect; nearly all actives have a fitted effect of over 45% in size
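H1299 (p53-null), stable ts p53-A138V + BP100-Luc; 1000 cells/well, Opti-MEM/10% FBS; cpd 4 pt, 1:5; 24 h, 37 deg C, 5% CO2; detection reagent 10 min RT; luminescence.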
SMN2 splice enh – enhancers of SMN2 splice variant expression. HEK293 SMN2-luciferase splicing reporter, luminescence, 30-36 h. Potency, µM (series often up to 46.1 µM), for inactives: at the top dose activity change, positive = activation, hits mostly activators. actives 2.8% (n = 210,000); further: % of control where 0% means no effect; nearly all actives have a fitted effect of over 55% in size
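HEK293 cells carry an SMN2 […]–luciferase reporter in which exon 7 inclusion puts luciferase in frame. Cells were plated 10-12 h before compound addition, then incubated 30-36 h at 37C. ONE-Glo luminescence was read; sodium butyrate at 4.5 mM final served as control.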
An asterisk follows results filed as active; ? = inconclusive; nt = no result shown; [ ] = remark or other dose. Only some compounds are listed: those with a hit (about 7.3% of all), similar ones and a draw of the others. The call rests on the fitted dose curve; in most records, active means well fitted curve in the direction sought with a large enough effect; inconclusive means small, poorly fitted or top-dose-only effect, or another doubt; inactive means no such curve, though single readings can be large; an effect the other way counts as inactive or inconclusive. Potency means the concentration at half of the fitted maximal effect.

SMILES	Rab9 promoter act	FLuc counter	ELG1 genotoxic	NPC1 prom act	p53 reactivator	SMN2 splice enh
Cc1cc(=O)c2cc(C(=O)Nc3ccc(F)cc3)ccc2[nH]1	nt	-2.3%	nt	nt	nt	nt
COCCNC(=O)c1ccc2c(c1)CCN2S(C)(=O)=O	0.0%	3.2%	2.3%	-0.4%	3.5%	-10.8%
CCSc1nsc(NC(=O)Nc2cccc(OC)c2)n1	20.4%	21.3µM*	-9.7%	24.7%	nt	nt
CC1(C)CCc2cc(-c3ccnc(=S)[nH]3)ccc2O1	0.631µM*	10.7µM*	1.46µM*	0.447µM*	9.2%	nt
CC(C)Nc1nnc(SCC(=O)Nc2ccc3c(c2)C(=O)c2ccccc2C3=O)s1	3.55µM*	?	-4.0%	?	?	14.1µM*
Cc1c(OCc2nn[nH]n2)ccc2c3c(c(=O)oc12)CCC(C)C3 (configuration not stated)	-3.9%	?	3.7%	23.5%	-1.5%	-8.1%
CC(C)C[C@H](NC(=O)c1nc[nH]c1C(=O)N1CCN(C(=O)OC(C)(C)C)CC1)C(=O)OCc1ccccc1	0.9%	-0.3%	8.3%	-3.8%	-3.4%	nt
COc1cccc(CNC(=O)CSc2c3c(nc4ccc(Cl)cc24)CCCC3)c1OC	nt	3.5%	nt	nt	nt	2.6%
COC(=O)C(C)NC(=O)N1CCN(c2nnc(C)c3c(C)n(-c4ccc(Cl)cc4)nc23)CC1 (configuration not stated)	nt	-0.5%	nt	nt	nt	nt
CN(C)c1ccc(/C=N\Nc2ccccn2)cc1	0.631µM*	0.953µM*	5.17µM*	0.891µM*	24.6%	nt
O=c1[nH]c2ccccc2c2ccccc12	-10.9%[46.1 µM]	-11.0%	1.6%	-0.7%[46.1 µM]	-3.3%	20.5%
COc1ccc(C2C=C(c3ccccc3)Nc3nnnn32)cc1 (configuration not stated)	?	3.4%	12.6%	3.98µM*	?	3.1%
O=C(Nc1ccc(F)c(Cl)c1)N1CC=C(c2c[nH]c3ccccc23)CC1	nt	-12.4%	nt	nt	nt	nt
COc1ccccc1CNC(=O)COc1ccc(C)cc1	1.9%	2.2%	-1.9%	3.16µM*	nt	nt
CC(=O)Nc1ccc(/C=N/Nc2nc3ccccc3s2)cc1	0.447µM*	0.953µM*	2.59µM*	0.708µM*	?	nt
CC(=O)Cn1ncc(N(C)Cc2ccccc2)c(Cl)c1=O	?	16.9µM*	?	?	27.1%	nt
O=C(COC(=O)CNC(=O)c1ccc(F)cc1)Nc1cccc(S(=O)(=O)N2CCCC2)c1	-6.2%	-13.4%	1.6%	-3.8%	1.2%	nt
COc1cccc(NC(=O)c2cc3c(-c4ccc(Cl)cc4)nn(C)c3s2)c1	nt	0.4%	nt	nt	nt	nt
COc1ccc(CC(=O)Nc2ccc(-c3ccc4nnc(C)n4n3)cc2)cc1OC	-18.8%	0.2%	20.6µM*	-11.2%	-10.1%	17.8µM*
Cn1c(CN2CCCC2)nc2cc(NC(=O)c3cccs3)ccc21	24.6%	?	1.5%	14.9%	?	?
Cc1cccc(NS(=O)(=O)c2ccc3c(c2)CCN3C(=O)C2CCC2)c1	nt	-12.3%	nt	nt	nt	-58.1%
Cc1nn(-c2ccccc2)c2c1C(c1cccs1)C(C#N)=C(N)O2 (configuration not stated)	-0.9%	15.1µM*	-1.8%	1.8%	3.6%	-3.0%
CC(C)(C)c1cc(C(=O)N/N=C/c2ccco2)n[nH]1	?	13.5µM*	12.9%	?	?	?
COc1cccc(C2=CC(c3cccc(OC)c3OC(F)F)n3nnnc3N2)c1 (configuration not stated)	-5.2%	-3.9%	-6.8%	7.9%	-5.0%	-16.0%
CCOc1ccc(NC(=O)c2ccccc2OCC(=O)c2ccccc2)cc1	?	2.13µM*	14.6%	23.3%	8.1%	-12.0%
SMILES	Rab9 promoter act	FLuc counter	ELG1 genotoxic	NPC1 prom act	p53 reactivator	SMN2 splice enh
NC(=O)c1c(NC(=O)c2ccco2)sc2c1CCC2	2µM*	9.53µM*	11.2µM*	3.55µM*	?	12.6µM*
COc1ccc(/C=C/C(=O)NCC2COc3ccccc3O2)c(OC)c1 (configuration not stated)	4.1%	23.9µM*	1.7%	11.9%	11.1%	12.2%
O=C(OCc1nc2ccccc2s1)c1cccs1	nt	2.69µM*	nt	nt	nt	?
Cc1cccc(NC(=O)c2sc(-n3nc(C)c(Cc4ccc5c(c4)OCO5)c3C)nc2C)c1C	nt	-1.7%	nt	nt	nt	nt
Cc1cccc(-c2cc3nc(C)cc(C)n3n2)c1	0.447µM*	6.75µM*	?	0.398µM*	14.0%	nt
COc1cc(Cl)ccc1OCc1cc(C(=O)N(C)Cc2cccc3cnccc23)no1	?	13.5µM*	-15.5%	?	-5.0%	nt
COc1ccc(C)cc1-n1nnc(S(=O)(=O)c2ccc(C)cc2)c1C	nt	-5.1%	nt	nt	nt	-0.5%
Cc1ccccc1-c1nn(-c2ccc(F)cc2F)cc1CNCC(C)O (configuration not stated)	-10.0%	-1.6%	-1.4%	-6.7%	-3.5%	nt
Cc1cccc(C(=O)Nc2ccccc2C(=O)NCc2ccco2)c1	-5.8%	?	-4.7%	-8.1%	-14.5%	nt
Cc1ccc(NC(=O)CSc2nc3c(c(=O)[nH]2)CCC3)cc1Cl	nt	-7.4%	nt	nt	nt	nt
COc1cc(C(=O)N2CCC(c3nc4ccccc4o3)CC2)cc(OC)c1OC	nt	-2.2%	nt	nt	nt	nt
COCCNC(=O)c1ccc2c3n(nc2c1)-c1ccccc1CO3	1µM*	3.79µM*	?	1.12µM*	?	nt
CCOC(=O)c1cc(-c2ccc3c(c2)OCCO3)n[nH]1	1.58µM*	2.39µM*	?	3.16µM*	18.9%	nt
CCN(c1cccc(C)c1)S(=O)(=O)c1nnc(NC(=O)c2cccs2)s1	nt	-13.8%	nt	nt	nt	nt
O=C(NCCN1CCOCC1)c1cc(-c2ccc(F)cc2)nc2ccccc12	1.5%	?	0.6%	1.0%	1.8%	nt
CC(C)c1cc(C(F)(F)F)n2nc(C(=O)Nc3ccc4c(c3)OCO4)cc2n1	?	12µM*	?	27.5%	11.0%	8.7%
C[N+](C)(C)CCN(Cc1cccs1)c1ccccn1	nt	nt	nt	nt	nt	-13.4%[9.22 µM]
COc1cccc(-c2nn(-c3ccccc3)cc2CO)c1	nt	13.5µM*	nt	nt	nt	6.5%
O=C(N/N=C/c1cccc(C(F)(F)F)c1)c1ccccc1O	15.3%	6.75µM*	3.4%	18.2%	-2.9%	-8.9%
CCN(CC(=O)Nc1ccc([N+](=O)[O-])cc1OC)CC(=O)NC(C)(C)C	-0.4%	-3.6%	0.6%	3.9%	-22.7%	7.5%
Cn1ncc([N+](=O)[O-])c1C(=O)Nc1ccc(-c2nc3ccccc3[nH]2)cc1	?	21.3µM*	?	?	?	?
C/C(NC(=O)c1cccs1)=C1\C(=O)C[C@@H]2[C@H]1C2(C)C	?	15.1µM*	?	?	?	nt
Cc1ccc(C)n1-c1nnc(N2CCCC(C(=O)Nc3ccccc3Br)C2)s1 (configuration not stated)	nt	7.1%	nt	nt	nt	4.1%
